This is a sample that favours compounds with a hit; in the whole collection about 6.1% have one here.
D1 antag – human D1 dopamine receptor antagonism. activity change, negative = inhibition, % at 10 µM. P21728. 360,000 tested, 3.2% active. HEK293 TREx D1 cells, calcium flux, dopamine EC80; stronger effect = lower value; in the data active = activity change below about -30%
Target sequence (P21728 whole entry, looked up): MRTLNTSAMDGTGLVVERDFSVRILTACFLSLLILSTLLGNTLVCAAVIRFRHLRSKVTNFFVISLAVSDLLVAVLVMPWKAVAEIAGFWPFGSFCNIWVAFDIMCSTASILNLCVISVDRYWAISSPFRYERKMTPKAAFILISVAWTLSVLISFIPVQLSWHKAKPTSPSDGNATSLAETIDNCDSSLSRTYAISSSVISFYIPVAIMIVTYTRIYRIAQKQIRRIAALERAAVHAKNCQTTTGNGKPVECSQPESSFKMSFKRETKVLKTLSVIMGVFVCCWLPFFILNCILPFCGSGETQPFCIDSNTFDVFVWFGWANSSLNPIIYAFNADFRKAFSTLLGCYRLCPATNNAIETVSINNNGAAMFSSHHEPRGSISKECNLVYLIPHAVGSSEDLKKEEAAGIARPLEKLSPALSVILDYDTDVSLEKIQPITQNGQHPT
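HEK293 T-REx cells expressing inducible, force-coupled D1 receptor; no-wash Ca dye, 30–90 min RT. Cmpd → 180 s read at 1 Hz → EC80 DA → 180 s read.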
D1 ag – agonists of human D1 dopamine receptor; activation, % at 2 µM; P21728; AID 504660; 360,000 tested, 1% active; HEK293 T-REx D1 cells, calcium flux, agonist mode; in the data active = activation above about 30%
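Agonism was scored from calcium flux recorded over 180 s (1 read/s) after pintool compound addition, following a 10-cycle baseline. Cells were inducible force-coupled HEK293 TREx D1, plated overnight at 30 C and loaded with no-wash calcium dye.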
D1 potentiator – enhances dopamine response at the human D1 receptor; 360,000 tested, 0.036% active; P21728; HEK293 TREx D1 cells, calcium flux, dopamine EC20 potentiation; potentiation, % at 10 µM; AID 504651; in the data active = potentiation above about 30%
D3 antag – antagonists of human D3 dopamine receptor; D3R cells, DiscoveRx beta-arrestin luminescence, antagonist mode; stronger effect = lower value; max response, negative = inhibition, %; 360,000 tested, 2.5% active; in the data active = max response below about -50%; inconclusive = no clear call, values can overlap the other calls
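Cells plated overnight at 1500 cells/well, then exposed to library compounds with dopamine controls for 90 minutes at 37 degrees C. DiscoveRx reagent added for 30–60 minutes at room temperature; luminescence read, quantitative HTS format.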
D3 ag – agonists of human D3 dopamine receptor; 410,000 tested, 0.58% active; D3R DiscoveRx beta-arrestin cells, luminescence, 90 min; max activation, %; P35462; in the data active = max activation above about 30%
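Cells at 1500/well, incubated overnight, then treated with pinned compounds (dopamine as control) for 90 min at 37 degrees C. DiscoveRx reagent added for 30 - 60 minutes at room temperature; luminescence read.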
Each line names hits and unclear results; the compound was inactive in the other large screens; ! = not active in a repeat.

COc1cc(NC(=O)c2cccnc2Sc2ccc(C)c(C)c2)cc(OC)c1OC	none
CN(c1ccccc1)S(=O)(=O)c1ccc2c(c1)OCCO2	D3 ag 40.8 (no result: D1 antag, D1 ag, D1 potentiator)
Cc1ccc(S(=O)(=O)NCC(=O)N(CC(=O)NCc2ccco2)C2CCCC2)cc1	D1 antag -38
CC(C)(C)NC(=O)NC(=O)CSc1ncccn1	D1 antag -35
Cn1c(CNc2nc3ccccc3n2C)nc2ccccc21	D3 antag -70
Cc1ccc(N2CCN(C(=O)c3cnn(-c4ccc(C)c(C)c4)c3C3CCNCC3)CC2)c(C)c1	D1 ag 82 (no result: D3 antag)
COc1ccccc1N1CCN(CCc2n[nH]c(=S)n2-c2ccccc2)CC1	D3 antag -80
Cc1cc(C(=O)CN2C(=O)NC(C)(CC(C)C)C2=O)c(C)n1-c1ccc2c(c1)OCO2 (stereo unspecified)	D1 antag -45.5
O=C(Nc1ccc(Nc2ccccc2)cc1)N1CCOCC1	none
CCN(CC)CCN(C(=O)c1ccc2c(c1)CCCC2)c1nc2c(C)cccc2s1	D3 antag -51
COc1cccc(CSc2nc3n(n2)C(c2cccc(F)c2)C(C(=O)Nc2ccccc2C)=C(C)N3)c1 (stereo unspecified)	none (no result: D3 antag)
COc1ccccc1NC(=O)c1cnc(SCC(=O)N2CCOCC2)n(C)c1=O	none (no result: D1 antag, D3 antag)
COc1cccc(N2CCN(c3ncnc4c3c(-c3ccccc3)cn4-c3ccc(C)cc3)CC2)c1	none (no result: D3 antag)
COc1ccccc1CNC(=O)Cn1c(-c2cccs2)cc2cc(F)ccc21	none (no result: D3 antag)
Cc1cc(CNC(=O)c2cccc([N+](=O)[O-])c2C)c2ccccc2n1	D1 antag -46
O=C(CC1Sc2ccccc2NC1=O)Nc1cccc(C(F)(F)F)c1 (stereo unspecified)	none (no result: D3 antag)
Cc1ccc(NC(=O)Cn2c(CCC(=O)O)ccc2-c2cccs2)cc1Cl	D1 antag -68.9
COc1ccccc1CNC(=O)c1ccc2c(c1)N(Cc1cc(C)ccc1C)C(=O)c1ccccc1S2	D1 antag -37.7 (no result: D3 antag)
CN(c1ccccc1)S(=O)(=O)c1ccc(NC(=O)c2nc(S(C)(=O)=O)ncc2Cl)cc1	D1 antag -47, D3 antag -108
O=C(O)CCNC(=O)CCCn1nnc2ccccc2c1=O	D1 antag -43
CC(=O)Nc1cccc(NC(=O)CCn2c(=O)sc3ccccc32)c1	D1 antag -90
Cc1ccccc1OCc1ccc(-c2nc(C#N)c(NCc3cccnc3)o2)o1	none (no result: D3 antag)
CCOc1ccccc1NC(=O)c1ccc(-n2cncn2)nc1	none
O=C(Cc1ccc(-c2ccccc2)cc1)NCCS(=O)(=O)N1CCN(c2ccccc2F)CC1	none (no result: D3 antag)
CCN(CC)C(=O)c1sc2c(c1C)c(=O)n(-c1ccc(C)c(C)c1)c(=O)n2CC(=O)Nc1ccc(F)cc1	none (no result: D3 antag)
O=C(Cn1c(=O)n(-c2ccc(F)cc2)c(=O)c2sccc21)NC1CCCCC1	D1 antag -61
CCCCC(c1nnnn1CC1CCCO1)N1CCN(c2cc(Cl)ccc2C)CC1 (stereo unspecified)	D3 antag -86
CCOC(=O)c1cc(C)n(CC2CCC(C(=O)Nc3ccc(Cl)cc3)CC2)c1C (stereo unspecified)	D1 antag -33.8 (no result: D3 antag)
Cc1ccc(N2C(=O)c3cccc4c(C(=O)O)ccc(c34)C2=O)cc1	none (no result: D3 antag, D3 ag)
O=C(Nc1ccncc1)c1sc2ccccc2c1Cl	D1 antag -41
COc1ccc(CCn2c(=N)c(C(=O)NC3CCCC3)cc3c(=O)n4ccccc4nc32)cc1OC	none
Cc1ccc(N2CCN(CC(O)COc3cccc4ccccc34)CC2)cc1 (stereo unspecified)	none
Cc1cc(C)c(OCCCCN(C)Cc2ccccc2)c(C)c1	D3 antag inconclusive
N=c1c(C(=O)NCC2CCCO2)cc2c(=O)n3ccccc3nc2n1CCCO (stereo unspecified)	none (no result: D3 antag)
COC(=O)c1ccc(OC(=O)CCN2c3ccccc3Sc3ccccc32)cc1	none
COc1ccc(-c2cc(C(F)(F)F)nc(S(C)(=O)=O)n2)cc1	D3 antag -75
CCc1noc(C)c1C(=O)N1CCCC(C(=O)c2cc(F)ccc2OC)C1 (stereo unspecified)	none
Cn1cc(/C=C2\SC(=S)N(NC(=O)c3ccccc3)C2=O)c2ccccc21	D1 ag 75
O=C(CCN1CCN(c2ccc(F)cc2)CC1)Nc1ccccc1F	none
COc1ccc(Cl)cc1NC(=O)C(C)n1nnc2sc3c(c2c1=O)CCCC3 (stereo unspecified)	none (no result: D3 antag)
O=C(NC1CCCC1)C(c1ccc(F)cc1)N1CCC(O)(c2ccc(Cl)cc2)CC1 (stereo unspecified)	D3 antag -93 (no result: D1 antag, D1 ag, D1 potentiator)
Cc1c(C)c2c(c(C)c1OC(=O)CCC(=O)O)CC[C@@](C)(CCC[C@H](C)CCC[C@H](C)CCCC(C)C)O2	none (no result: D1 antag, D1 ag, D1 potentiator, D3 antag)
O=C(NC1CCCC1)C(c1ccc(Cl)cc1)N1CCOCC1 (stereo unspecified)	none
CN(C)S(=O)(=O)c1cc(NC(=O)COC(=O)CCSc2ccc(Cl)cc2)ccc1Cl	D1 antag -43
COc1ccc(-c2nc(CCNC(=O)c3c(F)cccc3Cl)cs2)cc1	none (no result: D3 antag)
Cc1ccc(Nc2n[nH]c(C)c2[N+](=O)[O-])cc1	D3 antag inconclusive
O=C(O)c1ccc2c3c(cccc13)C(=O)N(c1ccccc1)C2=O	none
COc1ccc(CNC(=O)CCCN2C(=O)CCn3nc(-c4cn(C)c5ccccc45)cc32)cc1	none (no result: D3 antag)
CCN(Cc1ccccc1)C(=O)COC(=O)c1cc(S(=O)(=O)Nc2c(C)n(C)n(-c3ccccc3)c2=O)ccc1C	none
O=C(/C=C/c1ccc(F)cc1)N1CCN(Cc2ccccc2)CC1	D3 antag -68.5 (no result: D1 antag, D1 ag, D1 potentiator)
COc1ccc(-c2ccc(C3C(C#N)=C(N)Oc4n[nH]c(C)c43)o2)cc1 (stereo unspecified)	D1 antag -33, D1 ag 32
COc1ccc(NS(=O)(=O)c2ccc3nc(COc4ccc5ccccc5c4)[nH]c3c2)cc1	D3 antag inconclusive
CC1CN(C(=O)COC(=O)COc2ccc(C#N)cc2)CC(C)O1 (stereo unspecified)	D1 antag -47
Cc1nc(/C=C/c2ccccc2)[nH]c(=O)c1-c1ccccc1	D1 antag -42.9
Cc1c(-c2nsc(NC(=O)c3ccccc3)n2)nnn1-c1ccc(C(F)(F)F)c(Cl)c1	none (no result: D3 antag)

Bioassay records as filed in PubChem.
